This note sets out measurements from PubChem BioAssay AID651815 (National Center for Advancing Translational Sciences (NCATS), 2012).

Each structure is given as a SMILES string. Out of some 2,100 compounds screened, about 1,100 (52%) were called active. About 29% were inconclusive and are not listed. Calls follow the shape of the dose curve; as a rule, active = well fitted inhibition curve with a large enough effect; inconclusive = small, poorly fitted or top-dose-only effect; inactive = no such curve, though single readings can be large or run the other way. The set was probably picked from earlier hits. The list shows a part of the results.
Potency is read from the fitted curve at half-maximal effect.

Chain of DNA dC->dU-editing enzyme APOBEC-3F (Homo sapiens) (Q8IUX4 whole entry, looked up): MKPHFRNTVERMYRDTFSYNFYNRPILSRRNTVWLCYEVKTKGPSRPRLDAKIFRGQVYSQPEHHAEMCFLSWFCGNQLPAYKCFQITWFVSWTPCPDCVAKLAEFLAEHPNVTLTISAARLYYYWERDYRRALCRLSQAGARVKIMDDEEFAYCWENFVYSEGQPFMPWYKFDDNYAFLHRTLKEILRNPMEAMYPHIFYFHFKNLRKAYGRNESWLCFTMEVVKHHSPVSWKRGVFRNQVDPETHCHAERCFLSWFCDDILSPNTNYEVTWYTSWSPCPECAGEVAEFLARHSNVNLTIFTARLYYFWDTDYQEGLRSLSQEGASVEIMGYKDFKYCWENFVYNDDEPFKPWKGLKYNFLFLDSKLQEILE

This assay concerns the target DNA dC->dU-editing enzyme APOBEC-3F (Homo sapiens) (UniProt Q8IUX4). As to the kind of experiment: qHTS for inhibitors of Vif-A3F interactions: Cherry picks counterscreen. Also: nearly all actives have a fitted effect of over 65% in size. Particulars: HeLa A3F-eYFP/Vif cells, eYFP fluorescence, 24 h; series mostly up to 46.1 µM. The method in brief: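 HeLa cells stably expressing A3F-eYFP and Vif, cultured overnight, then treated 24 h at 37 degrees C with compounds at several concentrations; yellow fluorescence (488 nm Ex/500-530 nm Em) imaged on Acumen; MG132 positive control.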
On to `O=C(CN1c2cccc3cccc(c23)S1(=O)=O)Nc1ccc(S(=O)(=O)N2CCOCC2)cc1`, for which the Potency entry is “inactive”.
With `Cc1cc2nc3c(=O)n(CCc4ccccc4)c(=O)[nH]c3nc2cc1N` the figure was 5.17 µM (active); with `CN(C)c1ccc(/C=C/c2ccnc3c(N)cccc23)cc1`, 18.4 µM (active).
Turning to `O=S(=O)(Nc1nc2ccccc2nc1N1CCc2ccccc2C1)c1ccc(Br)cc1`, the Potency was 23.1 µM (active).
Regarding `CCOc1cc(/C=C(/C#N)C(=O)Nc2ccc(O)cc2)cc(Br)c1O`, the Potency was 15.8 µM (active).
For the molecule `CCn1cc(/C=C/c2cc[n+](C)cc2)c2ccccc21`, the Potency is 0.0498 µM (active).
Regarding `COc1ccccc1CCC(=O)Nc1ccc2c(c1)c(=O)n(C)n2Cc1ccc(F)cc1`, the Potency is 15.8 µM (active).
In the case of `O=C(N/N=C/c1ccc2c(c1)OCO2)c1cc(-c2ccco2)nc2ccccc12`, the Potency is 12.5 µM (active).
In the case of `Cc1ccsc1/C=N\NC(=O)c1n[nH]c2c1CCC2`, the Potency was 3.96 µM (active).
`O=C(NCc1ccco1)c1cccc2c1C(=O)c1ccc(N3CCC(Cc4ccccc4)CC3)cc1S2(=O)=O`: the Potency is 20.6 µM (active).
`Cn1cc(/C=C2\SC(=O)N(c3ccccc3)C2=O)c2ccccc21`: the Potency was 16.4 µM (active).
With `CC(C)n1c(O)c(N=Nc2ccc(Cl)nn2)c2ccccc21` the figure was 18.4 µM (active); with `O=C1[C@@H]2[C@@H](CN3CN(c4ccccc4)N=C(c4ccccc4)[C@@]23c2ccccc2)C(=O)N1c1ccccc1`, “inactive”; with `CN1CCN(c2ccc([N+](=O)[O-])cc2C(=O)c2ccc(Br)cc2)CC1`, 4.98 µM (active).
To `ClCc1nc2ccccc2n1Cc1ccccc1` belongs 18.4 µM (active); to `N#C/C(=C\c1ccc(-c2ccc(F)cc2F)o1)c1nc2ccccc2[nH]1`, 20.6 µM (active).
Consider `O=C(N/N=C/C=C/c1ccco1)c1ccncc1`, for which the Potency result was “inactive”.
Consider `CC1=C/C(=C\C=C(C#N)C#N)N(C)c2ccccc21`, for which the Potency is 3.26 µM (active).
As for `C/C(CC(=O)NCc1ccco1)=N\NC(=O)COc1ccc(Cl)cc1Cl`, the Potency is 12.5 µM (active).
On to `CCC(C)Sc1ccc(-c2nc3cc(C)ccn3c2NC2CCCCC2)cc1` (stereo not drawn), for which the Potency entry was “inactive”.
With `O=S(=O)(Nc1nc2n(n1)C(c1ccccc1)C=C(c1ccc(Cl)cc1)N2)c1ccccc1` (stereo not drawn) the entry was “inactive”; with `COc1ccc(C(=O)C[n+]2cccc3cc(Cl)ccc32)cc1`, 20.6 µM (active).
Take `Cc1ccc(NC(=O)CSc2nc3ccc(Nc4nc(N5CCOCC5)nc(N5CCOCC5)n4)cc3s2)cc1`: the Potency was 20.6 µM (active).
As to `C=CCOc1ccc2nc(NC(=O)OC)[nH]c2c1`, the Potency is 2.5 µM (active).
As for `CCOC(=O)C(C)Oc1cccc2c(=O)n(CC(=O)NCc3ccco3)ccc12` (stereo not drawn), the Potency is 3.14 µM (active).
As for `COc1ccc2c(c1)c1nc3ccccc3nc1n2CC(=O)OC(C)C`, the Potency was 3.66 µM (active).
To `CC#Cc1cc2c(cc1O)CCC1C2CCC2(C)C(O)CCC12` (stereo not drawn) belongs 5.59 µM (active).
For `CN(C)c1ccc(/C=C/c2ccnc3ccccc23)cc1C=O`, the Potency was 6.51 µM (active).
As for `O=C1c2ccccc2C(=O)c2c(/C=C/N3CCCCC3)ccnc21`, the Potency was 18.4 µM (active).
On to `CC(C)(C)n1ncc2c(=O)n(CC(=O)NCc3ccc(F)cc3)cnc21`, for which the Potency is 14 µM (active).
With `c1ccc(N=Nc2ccc3cccccc2-3)cc1`, the Potency was 15.8 µM (active).
With `COc1cc(/C=C/c2ccnc3ccccc23)ccc1N(C)C`, the Potency is 23.1 µM (active).
With `COc1cc(/C=C2\C(=N)N3N=CSC3=NC2=O)cc(Br)c1OC(=O)c1ccco1`, the Potency result is “inactive”.
For `COc1cc(NC(=O)C2=C(N3CCOCC3)/C(=C\c3ccc(N(C)C)cc3)CCC2)cc(OC)c1OC`, the Potency is 5.59 µM (active).
With `Cc1nnc(NC(=O)c2sc3nc(-c4cccs4)cc(C(F)(F)F)c3c2N)s1` the figure was 6.51 µM (active).
On to `CCN(CC)C(=O)c1ccc(/C=C/c2c[nH]c3ccccc23)[n+](C)c1`, for which the Potency was 16.4 µM (active).
With `CC(O)CN(CC(C)O)c1ccc2c(c1)Cc1cc([N+](=O)[O-])ccc1-2` (stereo not drawn) the figure was 2.31 µM (active).
With `CC[n+]1ccccc1/C=C1\Sc2ccc(C)cc2N1C`, the Potency was 20.6 µM (active).
For `Cc1ccc2c(CC(=O)NCc3ccco3)coc2c1C`, the Potency was 9.94 µM (active).
`CCS(=O)(=O)Nc1cccc(C2=NN(C(=O)c3ccco3)C(c3ccco3)C2)c1` (stereo not drawn): the Potency was 11.2 µM (active).
Turning to `O=C(NC1C/C(=N/O)c2cc3c(cc21)OCO3)C(F)(F)F` (stereo not drawn), the Potency result is “inactive”.
Regarding `COc1ccc2nc(SCC(=O)N3CC(=O)Nc4ccccc43)c(C#N)cc2c1`, the Potency is 16.4 µM (active).
Turning to `C=C(C)CNC(=S)NNC(=O)c1ccco1`, the Potency entry is “inactive”.
In the case of `CC[N+](C)(C(=O)O)/C(=C\c1ccccc1)c1ccnc2ccccc12` (stereo not drawn), the Potency is 18.4 µM (active).
With `CCc1ccc(CNC(=O)Cc2ccc(NC(=O)C3=C(C)OCCS3)cc2)cc1`, the Potency was 1.12 µM (active).
`N#CC1=C2SCC(O)(c3ccccc3)N2C(=O)CC1c1ccccc1` (stereo not drawn): the Potency is 4.98 µM (active).
As to `Cc1cc(Br)ccc1SCC(=O)OC/C(O)=C(\C#N)c1nc2ccccc2[nH]1`, the Potency result is “inactive”.
To `CC(=O)N1CCc2nc3sc(C(=O)c4ccc(F)cc4)c(N)c3c(C(F)(F)F)c2C1` belongs 18.4 µM (active).
To `COc1ccc(-c2n[nH]c(C)c2-c2ccc(OC)c(OC)c2)c(O)c1` belongs 7.9 µM (active); to `CC(C)C1C(=O)N(Cc2cn(CCC3OCCCO3)nn2)CCS(=O)(=O)N1Cc1ccc(-c2cccc(CO)c2)cc1` (stereo not drawn), “inactive”; to `Cc1cccc(N2CCN(C(=O)c3cccc(N4CCCC4=O)c3)C(C)C2)c1` (stereo not drawn), 6.27 µM (active).
For the molecule `CCN(CC)c1ccc2cc(C(N)=O)c(=N)oc2c1`, the Potency entry is “inactive”.
Turning to `COc1ccc(Nc2nc3cc(C)ccc3cc2C#N)cc1`, the Potency was 14.6 µM (active).
Take `N#C/C(=C\c1cccc(O)c1)c1nc2ccccc2o1`: the Potency is 7.9 µM (active).
As for `COc1ccc(Cl)cc1NC(=O)CN(C)CC(=O)Nc1ccccc1N1CCOCC1`, the Potency is 3.53 µM (active).
Turning to `Brc1ccc2c(c1)C(c1cccnc1)=NNC(c1cccs1)=N2`, the Potency was 14 µM (active).
To `COc1cc(/C=C2/CCC/C(=C\c3cc(O)c(OC)c(Cl)c3)C2=O)cc(Cl)c1O` belongs 13 µM (active); to `CC(C)N1CCc2c(sc(NC(=O)c3cc4cc([N+](=O)[O-])ccc4s3)c2C(N)=O)C1`, 23.1 µM (active).
Take `Cc1ccc(C=Nc2ccccc2C(N)=O)s1`: the Potency was 3.96 µM (active).
Take `COc1ccc(C)cc1Nc1c2c(nc3ccccc13)CCC2`: the Potency was 1.98 µM (active).
`CSc1nc(N)c(C#N)c(-c2ccccc2Cl)c1C#N`: the Potency result is “inactive”.
In the case of `COc1ccc2ccccc2c1C1NC(=O)c2ccccc2N1` (stereo not drawn), the Potency was 4.98 µM (active).
With `CC(C)(C)NC(=S)N/N=C\c1ccc(-c2ccc([N+](=O)[O-])cc2)o1`, the Potency is 18.4 µM (active).
Take `CNC(=O)C(Sc1nc(C)nc2c1oc1ccccc12)C(C)=O` (stereo not drawn): the Potency entry is “inactive”.
With `COc1cc(Cl)c(C)cc1Nc1nc2ccccc2nc1NS(=O)(=O)c1ccccc1`, the Potency is 1.46 µM (active).
To `CN(C)/C=N/C1=C(C#N)C(c2cccs2)c2ccc3ccccc3c2O1` (stereo not drawn) belongs 4.98 µM (active); to `COC(=O)c1c(-c2ccccc2Cl)noc1/C=C/N(C)C`, “inactive”; to `CCN1CCc2c(sc(-n3cccc3)c2C(C)NC(=O)Nc2ccc(C(=O)OC)cc2)C1` (stereo not drawn), “inactive”.
For the molecule `C(=C\c1c[nH]c2ccccc12)/c1ccc2ccccc2n1`, the Potency is 18.4 µM (active).
Regarding `Cc1c(C(=O)C(=O)N2CCCc3ccccc32)c2ccccc2n1C`, the Potency is 8.86 µM (active).
With `Cc1cnc(NC(=O)CC(C)c2ccccc2)s1` (stereo not drawn) the figure was 5.59 µM (active); with `COc1cc2nc(/C=C/c3ccc(N(C)C)cc3)sc2cc1SC`, 11.6 µM (active).
Take `Cc1ccc(/C=N/NC(=O)c2nc3nc(C)cc(C)n3n2)cc1`: the Potency entry was “inactive”.
With `CCOC(=O)N1CCN(/C=C(\C#N)c2nc3ccccc3s2)CC1` the figure was 18.4 µM (active); with `Clc1ccsc1-c1csc(-c2cccnc2)n1`, 15.8 µM (active).
In the case of `O=[N+]([O-])c1ccc(N/N=C/c2c[nH]c3ccccc23)cc1`, the Potency is 16.4 µM (active).
As to `COc1ccc(NC(=O)/C(C#N)=C/C=C/c2ccco2)cc1`, the Potency is 6.27 µM (active).
Take `CN(C)CCCNc1cc(N2CCN(C3CCCCC3)CC2)c2noc3c2c1C(=O)c1ccccc1-3`: the Potency was 2.59 µM (active).
Regarding `Cc1ccc(N/C(N)=N/c2nc(CSc3nnc(C)s3)cc(=O)[nH]2)c(C)c1`, the Potency was 1.77 µM (active).
To `O=C(N/N=C/c1ccc2c(c1)OCO2)c1cc(-c2ccncc2)nc2ccccc12` belongs 6.27 µM (active); to `COC(=O)c1cc(C(=O)N2CCN(c3ccccc3OC)CC2)cc([N+](=O)[O-])c1`, 3.96 µM (active); to `NC(=O)CSc1nc2c(sc3ccccc32)c(=O)n1CCCC(=O)NCC1CCCO1` (stereo not drawn), “inactive”.
With `C=C(NC(=O)C(=C)NC(=O)c1csc(C2=NC3c4csc(n4)C4NC(=O)c5csc(n5)C(C(C)(O)C(C)O)NC(=O)C5CSC(=N5)/C(=C/C)NC(=O)C(C(C)O)NC(=O)c5csc(n5)C3(CC2)NC(=O)C(C)NC(=O)C(=C)NC(=O)C(=C)NC(=O)C(C(C)C)NC2C=Cc3c(C(C)O)cc(nc3C2O)C(=O)OC4C)n1)C(N)=O` (stereo not drawn) the figure was 5.59 µM (active).
For the molecule `N#CC(=Cc1ccccn1)c1nc(-c2ccc(Cl)cc2)cs1`, the Potency is 12.5 µM (active).
On to `COc1ccccc1Nc1cc2cc(Br)ccc2c(=O)[nH]1`, for which the Potency is 7.04 µM (active).
Take `CN1CCCc2cc(/C=C/c3ccnc4ccccc34)ccc21`: the Potency is 2.59 µM (active).
On to `N#CC1=C(N)C(C#N)(C#N)[C@H](c2c(F)cccc2F)[C@H]2CC3(CC=C12)OCCO3`, for which the Potency was 16.4 µM (active).
To `COc1cc(/C=C2\SC(=Nc3cccnc3)NC2=O)cc(OC)c1OC` belongs “inactive”; to `O=C(NCc1cccc(C(F)(F)F)c1)c1cccc2c1C(=O)c1ccc(N3CCC(Cc4ccccc4)CC3)cc1S2(=O)=O`, 18.4 µM (active).
Regarding `CCOC(=O)c1cc2n(c1N)-c1ccccc1C2=O`, the Potency is 18.4 µM (active).
With `CCc1ccc(NC(=O)c2sc3nc(C)c(C(=O)Nc4ccc(C)cc4C)c(-c4ccco4)c3c2N)cc1`, the Potency was 16.4 µM (active).
As for `O=C(NC(=S)N1CCc2ccccc21)c1ccco1`, the Potency entry is “inactive”.
With `CCOC(=O)c1c(C)nc2sc(C(=O)Nc3ccc(OC)cc3)c(N)c2c1-c1ccc(OC)cc1` the figure was 2.8 µM (active).
